# Hits are enriched below; roughly 7.9% of the tested compounds scored in any of these assays.
# KB-V1 cytotox: qHTS assay for MDR1-selective chemotherapeutics: Primary screen using the drug-selected MDR subline cells KB-V1; KB-V1 MDR cells viability, CellTiter-Glo, 72 h; Potency, µM (doses to about 46.1 µM), most hits filed as cytotoxic; 400,000 tested, 3.4% active; AID 1347076, 2019; note: % is set by controls: 0 for no effect and ±100 for the full control effect; nearly all actives have a fitted effect of over 60% in size
#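 KB-V1, DMEM (no phenol red) + 10% FBS; cpd pin-transferred, titration series; 72 h, 37 degrees C; CellTiter-Glo, luminescence. Data normalized, curve-fit.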
# HT1080 IDH1KD tx: qHTS for induction of synthetic lethality in tumor cells producing 2HG: qHTS for the HT-1080-IDH1KD cell line. HT-1080 IDH1 knockdown viability, ATP luminescence, 48 h. Potency, µM (highest dose often 46.1 µM), inactives show at the top dose activity, negative = toxicity, hits mostly cytotoxic. 360,000 tested, 2% active. AID 686971, 2013;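 note: 0% = DMSO wells and -100% = cell-free medium wells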
#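 % activity derives from luminescence (CellTiter-Glo), normalised to DMSO and no-cell wells. HT-1080-IDH1KD cells, 750/well, had 48 h compound exposure at 37 °C.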
# HT1080NT lethal: qHTS for induction of synthetic lethality in tumor cells producing 2HG: qHTS for the HT-1080-NT fibrosarcoma cell line. HT-1080-NT fibrosarcoma viability, CellTiter-Glo ATP luminescence, 48 h. Potency, µM (highest dose often 46.1 µM), for the others: at the highest dose activity, negative = less viability, hits mostly cytotoxic. 360,000 tested, 1.6% active;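 note: NT is the 2HG producing partner of a matched IDH1 knockdown line; 0% = DMSO-treated cells and -100% = media-only wells without cells; nearly all actives have a fitted effect of over 55% in size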
#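 Compounds were tested in concentration-response format on HT-1080-NT cells for 48 hours at 37 degrees C. Cell viability came from CellTiter-Glo luminescence; curves were classified by r2, response magnitude and activity.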
# MCF10A rerep: A quantitative high throughput screen for small molecules that induce DNA re-replication in MCF 10a normal breast cells; MCF 10A DNA re-replication, Hoechst nuclear intensity, 48 h; Potency, µM (doses to about 46.1 µM), for the others: at the highest dose activity, positive = re-replication, actives largely listed as activators; 350,000 tested, 2.9% active; note: % of control where 0% means no effect; nearly all actives have a fitted effect of over 50% in size
# SW480 rerep: A quantitative high throughput screen for small molecules that induce DNA re-replication in SW480 colon adenocarcinoma cells; SW480 DNA re-replication, Hoechst DNA content imaging, 48 h; AID 624297, 2012; 340,000 tested, 1.8% active; Potency, µM (top dose mostly 46.1 µM), inactives show at the top dose re-replication activation, hits mostly activators; note: % of control where 0% means no effect; nearly all actives have a fitted effect of over 55% in size
#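 First, 250 cells per well were seeded. Next, compound or vehicle (23 nL) was pinned in, plates sat 48 hr at 37 C. Finally Hoechst was added for 40 min before fluorescence scanning.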
# KB-3-1 tox: qHTS assay for MDR1-selective chemotherapeutics: Primary screen using the parental adenocarcinoma cell KB-3-1; KB-3-1 viability, CellTiter-Glo ATP luminescence, 72 h; Potency, µM (series often up to 46.1 µM), actives largely listed as cytotoxic; 400,000 tested, 1.4% active; note: % is set by controls: 0 for no effect and ±100 for the full control effect; nearly all actives have a fitted effect of over 60% in size
#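 Cytotoxicity measured as CellTiter-Glo luminescence after 72 h at 37 C. Compound titrations were pinned onto drug-naive KB-3-1 parental adenocarcinoma cells grown in DMEM with 10% FBS, and normalized data fitted to concentration-response curves.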
# * = called active by the depositor; i = inactive; ? = inconclusive; . = no result given; ! = a repeat was not active; [ ] = dose if it differs, or a comment. Calls come from the whole dose curve; as a rule, active = well fitted curve in the direction sought with a large enough effect; inconclusive = small, poorly fitted or top-dose-only effect, or another doubt; inactive = no such curve, though single readings can be large; an effect the other way counts as inactive or inconclusive. Potency is the fitted concentration of half-maximal effect.
SMILES,KB-V1 cytotox,HT1080 IDH1KD tx,HT1080NT lethal,MCF10A rerep,SW480 rerep,KB-3-1 tox
N#C/C(=C\Nc1ccc2c(c1)OCCO2)c1nc2ccccc2[nH]1,14.6µM*,-8.8%,0.0%,?,?,?
COc1ccccc1CCNC(=O)C(=O)NCC1CCCN1S(=O)(=O)c1ccccc1 (stereo not given),20.6µM*,?,?,?,?,i
Nc1ccc(C(=O)NN2C(=O)[C@H](Cl)C2c2ccc(Cl)cc2)cc1 (stereo not given in full),?,18.4µM*,?,16.4µM*,9.2µM*,?
CCCn1nc(C(=O)NC2CCCc3ccccc32)c2ccccc2c1=O (stereo not given),23.1µM*,-25.7%,-20.3%,4.5%,11.2%,i
COc1ccc(-c2noc(CCC(=O)NCCCN3CCN(c4ccccc4F)CC3)n2)cc1,i,-9.3%,-1.2%,23.5%,-8.0%,i
O=C(Nc1ccc(Cl)cc1)C1CCN(C(=O)NC2CCCCC2)CC1,i,-6.1%,-2.8%,0.1%,-2.7%,i
COc1cc2c(NC3CCN(C)CC3)nc(N3CCCCC3)nc2cc1OCCCN(C)C,i,.,.,.,.,?
Cn1cnc([N+](=O)[O-])c1S(=O)(=O)Oc1ccc(Cl)cc1,?,16.4µM*,20.6µM*,6.51µM*,5.8µM*,?
Cc1cc(C)cc(NS(=O)(=O)CCCS(=O)(=O)Nc2cc(C)cc(C)c2)c1,i,20.6µM*,?,?,5.0%,i
OC(Cc1ccc2ccccc2n1)c1c(Cl)cccc1Cl (stereo not given),i,.,.,.,.,i
CN(C)CCNC(=O)C1(C)Cc2c(-c3cccc(C(F)(F)F)c3)ccnc2O1 (stereo not given),i,?,?,.,.,i
CN1CCN(Cc2cc(Cl)c3cccnc3c2OC(=O)c2cccs2)CC1,5.8µM*,-11.3%,-5.2%,?,?,?
COc1ccc(-c2csc(N(Cc3ccccc3)C(=O)COc3ccc(Cl)cc3)n2)cc1,i,-6.1%,-2.1%,15.5%,-3.1%,i
COC(/C=C/Nc1ccc(OC)cc1)=C(C#N)C#N,i,-0.5%,-11.6%,-7.7%,-0.1%,i
COc1ccccc1CN(Cc1cc2cc(C)ccc2[nH]c1=O)Cc1nnnn1CC1CCCO1 (stereo not given),20.6µM*,-20.8%,-21.6%,?,-0.9%,i
CCc1ccc2occ(CC(=O)Nc3sc4c(c3C(=O)NCCOC)CCCC4)c2c1,i,.,.,.,.,i
CCOC(=O)C1CCN(C(c2ccc(SC)cc2)c2c(O)cc(C)n(Cc3ccco3)c2=O)CC1 (stereo not given),i,.,.,.,.,i
FC(F)(F)c1cccc(-n2c(Cn3nnc4ccccc43)n[nH]c2=S)c1,i,-2.2%,13.3%,-0.5%,2.59µM*,i
CCCN(CCC)C1=CC(=[N+]2CCCC2)CC(C)(C)C1,i,2.31µM*,2.06µM*,-0.8%,-3.8%,2.59µM*
CCOc1ccc(C(C)=O)cc1COc1cccnc1[N+](=O)[O-],11.6µM*,?,?,?,20.6µM*,?
Cc1cc(/C=N\NC(=O)CC(=O)NC2CCCCC2)c(C)n1-c1ccc(Cl)cc1,20.6µM*,?,-4.4%,19.9%,10.0%,i
CC(C)(C(=O)N1CCC1(C)C(=O)NS(=O)(=O)c1ccc(Cl)s1)c1ccccc1 (stereo not given),i,2.1%,2.2%,.,.,i
Cc1cc(C(=O)N2CCCc3ccccc32)ccc1[N+](=O)[O-],?,2.4%,11.4%,6.4%,10.3%,i
O=C(N/N=C/c1cc(Br)cc([N+](=O)[O-])c1O)c1ccc(NC(=O)c2ccc(F)cc2)cc1,i,-25.4%,-1.2%,6.0%,?,i
CCCNS(=O)(=O)c1ccc(CCC(=O)N2CCOCC2)cc1,i,19.2%,14.5%,-0.2%,1.4%,i
SMILES,KB-V1 cytotox,HT1080 IDH1KD tx,HT1080NT lethal,MCF10A rerep,SW480 rerep,KB-3-1 tox
O=S(=O)(NCC(c1ccccc1)N1CCC(O)CC1)c1ccc(Cl)cc1 (stereo not given),i,0.6%,1.6%,-2.5%,-6.0%,i
CC(=O)Nc1cc(Br)ccc1O,i,-1.2%,7.0%,0.731µM*,-10.6%,i
COC(=O)C1=C(COc2ccc(C=O)cc2OC)NC(=O)NC1c1cc(C)ccc1C (stereo not given),20.6µM*,11.2%,5.0%,12.1%,0.4%,?
Cc1cccc(C2CC(=O)Nc3cc4c(cc32)OCO4)c1 (stereo not given),i,.,.,.,.,?
CCOc1ccc(S(=O)(=O)Nc2cc(S(=O)(=O)N(CC)CC)ccc2N2CCCC2)cc1,2.59µM*,-5.3%,-3.7%,-55.0%,?,?
CN(c1cccc(NC(=O)Nc2cccc(Cl)c2)c1)S(C)(=O)=O,?,-2.5%[9.24 µM],-28.7%,11.6%,-2.3%,i
CCN(CC(=O)Nc1cccc(OC)c1)C(=O)c1cccc(S(=O)(=O)N2CCc3ccccc32)c1,18.4µM*,2.4%,0.0%,15.7%,1.3%,?
CCCCc1c(-c2ccccc2OC)ncn1CCc1cccc(F)c1,16.4µM*,18.4µM*,20.6µM*,.,.,?
Cc1cccc(C(=O)OC(C)C(=O)Nc2ccc(S(=O)(=O)N3CCCC3)cc2)c1O (stereo not given),i,?,-17.1%,?,2.8%,i
CCOC(=O)N1CCC(Nc2nc3ccccc3nc2NS(=O)(=O)c2ccc(Cl)cc2)CC1,14.6µM*,-7.4%,-19.0%,-0.1%,9.0%,?

# High-throughput results from PubChem BioAssay.
